Measured values taken from PubChem BioAssay (NCATS).
Results filed as inconclusive are left out. Calls of active or inactive are those of the source. Calls follow the shape of the dose curve; as a rule, active = well fitted curve in the direction sought with a large enough effect; inconclusive = small, poorly fitted or top-dose-only effect, or another doubt; inactive = no such curve, though single readings can be large; an effect the other way counts as inactive or inconclusive.

Legend:
[1] = qHTS assay for measurement of the activity of small molecule inhibitors on Zika virus induced Caspase-3 activity in human iPSC derived neural progenitor cells (hNPCs) (AID 1224857); also: nearly all actives have a fitted effect of over 65% in size; also: potency is read from the fitted curve at half-maximal effect; as to activity change, negative = inhibition: % of control where 0% means no effect
Outline: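 Quantitative HTS format: human iPSC neural progenitors, 1 h compound pretreatment, ZIKV 2 FFU/cell for 6 h at 37 C. Percent inhibition derived from luminescent caspase-3/7 signal between uninfected and infected controls.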

[2] = qHTS assay for measurement of the activity of small molecule inhibitors on Zika virus induced Caspase-3 activity in human astrocytoma cells (AID 1224859); also: potency is read from the fitted curve at half-maximal effect;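 as to activity change, negative = inhibition: plate controls were ZIKV-infected untreated cells for no effect and uninfected cells for full effect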
Outline: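 Readout is luminescence from Caspase-Glo 3/7 added after a 6 h ZIKV infection (2 FFU/cell) of compound-pretreated (1 h) SNB-19 cells; data expressed as % inhibition versus uninfected and infected wells.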

[3] = qHTS Screen of the MIPE 4.0 Collection Against Ewings Sarcoma (RDES) (AID 1259252); also: nearly all actives have a fitted effect of over 35% in size; also: potency is read from the fitted curve at half-maximal effect;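 as to viability (percent of control): 100% = DMSO-treated cells and 0% = medium-only wells without cells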
Outline: (§1)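 Measured: ATP luminescence (CellTiter-Glo) 10 min after reagent addition, following 48 h drug treatment. Relative luciferase units converted to percent activity, with no-cell wells as full and DMSO wells as zero inhibition.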

[4] = qHTS Screen of the MIPE 4.0 Collection Against Ewings Sarcoma (TC71) (AID 1259253); also: nearly all actives have a fitted effect of over 40% in size; also: potency is read from the fitted curve at half-maximal effect;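 as to viability (% of DMSO): 100% = DMSO-treated cells and 0% = medium-only wells without cells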
Outline: as §1

[5] = qHTS Screen of the MIPE 4.0 Collection Against Ewings Sarcoma (EW8) (AID 1259255); also: nearly all actives have a fitted effect of over 35% in size; also: potency is read from the fitted curve at half-maximal effect;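 as to viability: 100% = DMSO-treated cells and 0% = medium-only wells without cells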
Outline: as §1

[6] = qHTS assay to identify small molecule inhibitors of chordoma cells - UCH-2 (AID 1259356); also: series mostly up to about 46 µM; % is scaled to controls: 0 for no effect and ±100 for the full control effect
[7] = qHTS Screen of the MIPE 4.0 Collection Against Ewings Sarcoma (TC32) (AID 1259256); also: nearly all actives have a fitted effect of over 45% in size; also: potency is read from the fitted curve at half-maximal effect;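 as to viability (percent of control): 100% = DMSO-treated cells and 0% = medium-only wells without cells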
Outline: as §1

[8] = Identifying Small Molecule Inhibitors of Pancreatic Cancer Stem Cells (SN12C, Adherent) (AID 1259358);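 also: cell survival measured after 48 h of compound exposure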; also: potency is read from the fitted curve at half-maximal effect
Outline: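 After a 4 h attachment period, compounds were pinned into wells and cultures held 48 h under standard incubator conditions. Viability was then measured as CellTiter-Glo luminescence following 10 min at room temperature.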

[9] = Identifying Small Molecule Inhibitors of Pancreatic Cancer Stem Cells (A2780, Spheroid) (AID 1259357); details: Potency: A2780 spheroid viability;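 also: spheroids pre-formed over 14 days in stem cell medium on hydrogel; potency is read from the fitted curve at half-maximal effect; compound exposure lasted 48 h before the ATP luminescence read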
Outline: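 Spheroids grown 14 days in stem cell media on nonadherent hydrogel before screening; cells attached 4 h, then compound exposure 48 h at 37C, 5% CO2. CellTiter-Glo luminescence normalized to DMSO (no inhibition) and no-cell wells (full inhibition).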

[10] = qHTS assay to identify small molecule inhibitors of chordoma cells - UCH-1 (AID 1259355); also: % is scaled to controls: 0 for no effect and ±100 for the full control effect; nearly all actives have a fitted effect of over 55% in size
Outline: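 Luminescent ATP read-out (CellTiter-Glo, 30min at room temperature) measured viability of UCH-1 cells exposed for 48hr to test drugs at 15 concentrations, co-dosed with a five-agent combination of auranofin, camptothecin, doxorubicin, rubitecan and topotecan.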

COc1ccc(CC2c3cc(OC)c(OC)cc3CC[N+]2(C)CCC(=O)OCCCCCOC(=O)CC[N+]2(C)CCc3cc(OC)c(OC)cc3C2Cc2ccc(OC)c(OC)c2)cc1OC (stereo not given)
inactive: activity change, negative = inhibition [1] 18.4% [at 9.06 µM] | activity change, negative = inhibition [2] 7.2% [at 9.06 µM] | viability (percent of control) [3] 121% [at 5.15 µM] | viability (% of DMSO) [4] 110% [at 5.15 µM] | viability [5] 117% [at 5.15 µM] | outcome [6]

Fc1cc(-c2cccc3ncc(-c4cnn(C5CCNCC5)c4)nc23)cc(F)c1CN1CCOCC1
active: Potency [3] 20900 nM | Potency [5] 20900 nM | Potency [7] 18700 nM | Potency [8] 23500 nM
inactive: Potency [1] | Potency [2]

CCCCCCCCCC(=O)N[C@@H](Cc1c[nH]c2ccccc12)C(=O)N[C@H](CC(N)=O)C(=O)N[C@@H](CC(=O)O)C(=O)N[C@@H]1C(=O)NCC(=O)N[C@@H](CCCN)C(=O)N[C@@H](CC(=O)O)C(=O)N[C@H](C)C(=O)N[C@@H](CC(=O)O)C(=O)NCC(=O)N[C@H](CO)C(=O)N[C@@H]([C@@H](C)CC(=O)O)C(=O)N[C@@H](CC(=O)c2ccccc2N)C(=O)O[C@@H]1C
inactive: Potency [1] | Potency [2] | Potency [3] | Potency [5] | Potency [7]

Cc1cc(Nc2cc(NC(=O)c3c(Cl)cccc3Cl)ccn2)nc(N)n1
active: Potency [3] 332 nM | Potency [4] 148 nM | Potency [5] 187 nM | Potency [9] 20900 nM
inactive: Potency [1] | Potency [2]

C=C1C(=CC=C2CCC[C@]3(C)[C@@H]([C@H](C)C=C[C@H](C)C(C)C)CC[C@@H]23)C[C@@H](O)C[C@@H]1O
active: Potency [3] 332 nM | Potency [5] 2350 nM | Potency [7] 833 nM
inactive: Potency [1] | Potency [2]

CC(C)(C)OC(=O)Nc1ccc(-c2cc(C(=O)NCCCCCCC(=O)NO)no2)cc1
inactive: Potency [1] | Potency [2]
active: Potency [3] 2090 nM | Potency [5] 1320 nM | Potency [7] 1660 nM | Potency [8] 26400 nM

C[C@@H]1CN(CC(=O)Nc2ccc3c(c2)Cc2cccc(-c4cc(=O)cc(N5CCOCC5)o4)c2S3)C[C@H](C)O1
inactive: Potency [1] | Potency [2] | Potency [8]
active: Potency [3] 23500 nM | Potency [4] 20900 nM | Potency [5] 23500 nM

CCCCCN(CCC12CC3CC(CC(C3)C1)C2)C(=O)NCCCc1ccncc1
inactive: Potency [1] | Potency [2] | Potency [8]
active: Potency [3] 16600 nM | Potency [4] 18700 nM | Potency [5] 18700 nM

O=c1[nH]c(=O)n(C2CCCO2)cc1F (stereo not given)
inactive: Potency [1] | Potency [2] | Potency [3] | Potency [4] | Potency [5] | Potency [10] | outcome [6]

OCc1ccc(-c2ccc(-c3ccc(CO)s3)o2)s1
inactive: Potency [2]
active: Potency [1] 26400 nM | Potency [3] 52.6 nM | Potency [5] 7.4 nM | Potency [7] 18700 nM

CCN(CC)CCCCNc1ncc2cc(-c3cc(OC)cc(OC)c3)c(NC(=O)NC(C)(C)C)nc2n1
inactive: Potency [1] | Potency [2]
active: Potency [3] 20900 nM | Potency [5] 18700 nM | Potency [7] 16600 nM | Potency [8] 14800 nM

Nc1ccn([C@@H]2O[C@H](CO)[C@H](O)C2(F)F)c(=O)n1
inactive: Potency [1] | Potency [2] | outcome [6]
active: Potency [3] 52.6 nM | Potency [4] 41.8 nM | Potency [5] 16.6 nM

Cc1cn2c(-c3cn[nH]c3)cnc2c(Nc2ccc(C(=O)N3CCNCC3)cc2F)n1
active: Potency [3] 16600 nM | Potency [4] 18700 nM | Potency [5] 16600 nM | Potency [8] 20900 nM
inactive: Potency [1] | Potency [2]

O=c1c2ccccc2nc2n1CCc1c-2[nH]c2ccccc12
inactive: Potency [3] | Potency [5] | Potency [7]
active: Potency [1] 13200 nM | Potency [2] 7940 nM

Cc1[nH]nc2ccc(-c3cncc(OC[C@@H](N)Cc4ccccc4)c3)cc12
inactive: Potency [1] | Potency [2]
active: Potency [3] 2090 nM | Potency [5] 833 nM | Potency [7] 2960 nM | Potency [8] 7430 nM

CCCCN1CCC(CNC(=O)c2c3n(c4ccccc24)CCCO3)CC1
active: Potency [3] 8330 nM | Potency [5] 14800 nM | Potency [7] 13200 nM
inactive: Potency [1] | Potency [2] | Potency [8]

CC[C@@]1(O)C(=O)OCc2c1cc1n(c2=O)Cc2cc3cc(O)ccc3nc2-1
active: Potency [3] 13.2 nM | Potency [5] 13.2 nM | Potency [7] 3.3 nM
inactive: Potency [1] | Potency [2]

CC=C1NC(=O)[C@H]2CSSCCC=C[C@H](CC(=O)N[C@H](C(C)C)C(=O)N2)OC(=O)[C@H](C(C)C)NC1=O
active: Potency [3] 14.8 nM | Potency [5] 18.7 nM | Potency [7] 14.8 nM | Potency [8] 5.3 nM
inactive: Potency [1] | Potency [2]

C#Cc1cccc(Nc2ncnc3cc(OC)c(OCCCCCCC(=O)NO)cc23)c1
active: Potency [3] 20.9 nM | Potency [4] 74.3 nM | Potency [5] 59 nM | Potency [8] 14800 nM
inactive: Potency [1] | Potency [2]

C=CC(=O)Nc1cccc(Oc2nc(Nc3ccc(N4CCN(C)CC4)cc3)ncc2Cl)c1
inactive: Potency [1] | Potency [2]
active: Potency [3] 2350 nM | Potency [5] 2640 nM | Potency [7] 2640 nM
